# Measurements taken from PubChem BioAssay (NCATS).
# Results filed as inconclusive are left out. Entries that show only a call come without a potency. The source made the active and inactive calls. Unless noted, calls follow the shape of the dose curve; as a rule, active = well fitted inhibition curve with a large enough effect; inconclusive = small, poorly fitted or top-dose-only effect; inactive = flat fitted curve, though single readings scatter.
# Legend:
# 3D7 = assay: qHTS profiling for inhibitors of Plasmodium falciparum proliferation (AID 504749); also: nearly all actives have a fitted effect of over 60% in size; settings: P. falciparum in erythrocytes, SYBR Green DNA, 72 h; series mostly up to 28.7 µM
# Method in brief: (§1)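 Quantitative HTS: compounds pinned into medium, infected erythrocytes added (0.3% parasitemia, 2.5% hematocrit), 72 h culture at 37 C under 5% CO2. Saponin/Triton lysis with SYBR Green I, overnight RT, then fluorescence read.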
# CP185 = assay: as above; settings: P. falciparum in erythrocytes, SYBR Green DNA, 72 h; series mostly up to 28.7 µM
# Method in brief: as §1
# CP203 = assay: as above; settings: P. falciparum in erythrocytes, SYBR Green DNA, 72 h; series mostly up to 28.7 µM
# Method in brief: as §1
# CP211 = assay: as above; settings: P. falciparum in erythrocytes, SYBR Green DNA, 72 h; series mostly up to 28.7 µM
# Method in brief: as §1
# CP217 = assay: as above; settings: P. falciparum in erythrocytes, SYBR Green DNA, 72 h; series mostly up to 28.7 µM
# Method in brief: as §1
# CP250 = assay: as above; settings: P. falciparum in erythrocytes, SYBR Green DNA, 72 h; series mostly up to 28.7 µM
# Method in brief: as §1
# CP252 = assay: as above; settings: P. falciparum in erythrocytes, SYBR Green DNA, 72 h; series mostly up to 28.7 µM
# Method in brief: as §1
# CP256 = assay: as above; settings: P. falciparum in erythrocytes, SYBR Green DNA, 72 h; series mostly up to 28.7 µM
# Method in brief: as §1
# CP262 = assay: as above; settings: P. falciparum in erythrocytes, SYBR Green DNA, 72 h; series mostly up to 28.7 µM
# Method in brief: as §1
# CP265 = assay: as above; settings: P. falciparum in erythrocytes, SYBR Green DNA, 72 h; series mostly up to 28.7 µM
# Method in brief: as §1
# CP291 = assay: as above; settings: P. falciparum in erythrocytes, SYBR Green DNA, 72 h; series mostly up to 28.7 µM
# Method in brief: as §1
# CP305 = assay: as above; settings: P. falciparum in erythrocytes, SYBR Green DNA, 72 h; series mostly up to 28.7 µM
# Method in brief: as §1
# CP315 = assay: as above; settings: P. falciparum in erythrocytes, SYBR Green DNA, 72 h; series mostly up to 28.7 µM
# Method in brief: as §1
# CP335 = assay: as above; settings: P. falciparum in erythrocytes, SYBR Green DNA, 72 h; series mostly up to 28.7 µM
# Method in brief: as §1
# DIV30 = assay: as above; settings: P. falciparum in erythrocytes, SYBR Green DNA, 72 h; series mostly up to 28.7 µM
# Method in brief: as §1
# ECU = assay: as above; settings: P. falciparum in erythrocytes, SYBR Green DNA, 72 h; series mostly up to 28.7 µM
# Method in brief: as §1
# HB3 = assay: as above; settings: P. falciparum in erythrocytes, SYBR Green DNA, 72 h; series mostly up to 28.7 µM
# Method in brief: as §1
# N140 = assay: as above; settings: P. falciparum in erythrocytes, SYBR Green DNA, 72 h; series mostly up to 28.7 µM
# Method in brief: as §1
# TAB113 = assay: as above; settings: P. falciparum in erythrocytes, SYBR Green DNA, 72 h; series mostly up to 28.7 µM
# Method in brief: as §1
# [1] = S16 Schwann cell PMP22 intronic element beta-lactamase assay (AID 624044; calls by dose curve; also: nearly all actives have a fitted effect of over 15% in size); settings: S16 rat Schwann cells, PMP22 element beta-lactamase FRET, 24 h; ratio activity, negative = inhibition: at 38.3 µM (top of the series)
# Method in brief: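 Beta-lactamase reporter under a PMP22 intronic regulatory element in stable S16 rat Schwann cells; 24 h compound exposure. 460 nm blue signal normalized between DMSO (0%) and potassium clavulanate, with 535 nm FRET tracking viability; curves classed by r2 and response.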
# Potency is read from the fitted curve at half-maximal effect.
smiles,measurement,setting,value
CCCCCc1cc(O)c2c(c1)OC(C)(C)C1CC=C(C)CC21 (stereo not drawn),Potency,3D7,2.82 µM (active)
same,Potency,CP185,6.31 µM (active)
same,Potency,CP203,2.13 µM (active)
same,Potency,CP211,5.36 µM (active)
same,Potency,CP217,2.24 µM (active)
same,Potency,CP250,7.08 µM (active)
same,Potency,CP252,3.16 µM (active)
same,Potency,CP256,11.2 µM (active)
same,Potency,CP262,4.26 µM (active)
same,Potency,CP265,3.55 µM (active)
same,Potency,CP291,6.75 µM (active)
same,Potency,CP305,12 µM (active)
same,Potency,CP315,4.26 µM (active)
same,Potency,CP335,3.38 µM (active)
same,Potency,DIV30,2.39 µM (active)
same,Potency,ECU,2 µM (active)
same,Potency,HB3,5.01 µM (active)
same,Potency,N140,1.12 µM (active)
same,Potency,TAB113,2 µM (active)
C=C1Nc2ccccc2C(=O)N1c1ccccc1C,Potency,3D7,inactive
same,Potency,CP185,inactive
same,Potency,CP203,inactive
same,Potency,CP211,inactive
same,Potency,CP217,inactive
same,Potency,CP250,inactive
same,Potency,CP252,inactive
same,Potency,CP256,inactive
same,Potency,CP262,inactive
same,Potency,CP265,inactive
same,Potency,CP291,inactive
same,Potency,CP305,inactive
same,Potency,CP315,inactive
same,Potency,CP335,inactive
same,Potency,DIV30,inactive
same,Potency,ECU,inactive
same,Potency,HB3,inactive
same,Potency,N140,inactive
same,Potency,TAB113,inactive
C[C@@H]1CC[C@H]2[C@@H](C)C(=O)O[C@@H]3OC4(C)CC[C@@H]1C32OO4 (stereo partly drawn),Potency,[1],inactive
same,Potency,3D7,0.0079 µM (active)
same,Potency,CP185,0.0089 µM (active)
same,Potency,CP203,0.0135 µM (active)
same,Potency,CP211,0.0169 µM (active)
same,Potency,CP217,0.01 µM (active)
same,Potency,CP250,0.0141 µM (active)
same,Potency,CP252,0.01 µM (active)
same,Potency,CP256,0.01 µM (active)
same,Potency,CP262,0.0135 µM (active)
same,Potency,CP265,0.0079 µM (active)
same,Potency,CP291,0.0107 µM (active)
same,Potency,CP305,0.0135 µM (active)
same,Potency,CP315,0.0239 µM (active)
same,Potency,CP335,0.0067 µM (active)
same,Potency,DIV30,0.0085 µM (active)
same,Potency,ECU,0.0056 µM (active)
same,Potency,HB3,0.0089 µM (active)
same,Potency,N140,0.0056 µM (active)
same,Potency,TAB113,0.0056 µM (active)
C[C@]12CCC3C(CCC4=C(Cl)C(=O)CC[C@@]43C)C1CCC2O (stereo partly drawn),Potency,3D7,inactive
same,Potency,CP185,inactive
same,Potency,CP203,inactive
same,Potency,CP211,inactive
same,Potency,CP217,inactive
same,Potency,CP250,inactive
same,Potency,CP252,inactive
same,Potency,CP256,inactive
same,Potency,CP262,inactive
same,Potency,CP265,inactive
same,Potency,CP291,inactive
same,Potency,CP305,inactive
same,Potency,CP315,inactive
same,Potency,CP335,inactive
same,Potency,DIV30,inactive
same,Potency,ECU,inactive
same,Potency,HB3,inactive
same,Potency,N140,inactive
same,Potency,TAB113,inactive
CCCC(C)C1(CC)C(=O)NC(=S)NC1=O (stereo not drawn),Potency,[1],inactive
same,Potency,3D7,inactive
same,Potency,CP185,inactive
same,Potency,CP203,inactive
same,Potency,CP211,inactive
same,Potency,CP217,inactive
same,Potency,CP250,inactive
same,Potency,CP252,inactive
same,Potency,CP256,inactive
same,Potency,CP262,inactive
same,Potency,CP265,inactive
same,Potency,CP291,inactive
same,Potency,CP305,inactive
same,Potency,CP315,inactive
same,Potency,CP335,inactive
same,Potency,DIV30,inactive
same,Potency,ECU,inactive
same,Potency,HB3,inactive
same,Potency,N140,inactive
same,Potency,TAB113,inactive
Cc1ccc2c(c1)[C@@H]1CN(C)CC[C@H]1N2,Potency,[1],inactive
same,Potency,3D7,inactive
same,Potency,CP185,inactive
same,Potency,CP203,inactive
same,Potency,CP211,inactive
same,Potency,CP217,inactive
same,Potency,CP250,inactive
same,Potency,CP252,inactive
same,Potency,CP256,inactive
same,Potency,CP262,inactive
same,Potency,CP265,inactive
same,Potency,CP291,inactive
same,Potency,CP305,inactive
same,Potency,CP315,inactive
same,Potency,CP335,inactive
same,Potency,ECU,inactive
same,Potency,HB3,inactive
same,Potency,N140,inactive
same,Potency,TAB113,inactive
O=[N+]([O-])OC1CO[C@H]2C(O[N+](=O)[O-])COC12 (stereo partly drawn),Potency,[1],inactive
same,Potency,3D7,inactive
same,Potency,CP185,inactive
same,Potency,CP203,inactive
same,Potency,CP211,inactive
same,Potency,CP217,inactive
same,Potency,CP250,inactive
same,Potency,CP252,inactive
same,Potency,CP256,inactive
same,Potency,CP262,inactive
same,Potency,CP265,inactive
same,Potency,CP291,inactive
same,Potency,CP305,inactive
same,Potency,CP315,inactive
same,Potency,CP335,inactive
same,Potency,DIV30,inactive
same,Potency,ECU,inactive
same,Potency,HB3,inactive
same,Potency,N140,inactive
same,Potency,TAB113,inactive
CC1(C)S[C@@H]2[C@H](N)C(=O)N2C1C(=O)O (stereo partly drawn),Potency,3D7,inactive
same,Potency,CP185,inactive
same,Potency,CP203,inactive
same,Potency,CP211,inactive
same,Potency,CP217,inactive
same,Potency,CP250,inactive
same,Potency,CP252,inactive
same,Potency,CP256,inactive
same,Potency,CP262,inactive
same,Potency,CP265,inactive
same,Potency,CP291,inactive
same,Potency,CP305,inactive
same,Potency,CP315,inactive
same,Potency,CP335,inactive
same,Potency,DIV30,inactive
same,Potency,ECU,inactive
same,Potency,HB3,inactive
same,Potency,N140,inactive
same,Potency,TAB113,inactive
OCC(O)[C@H]1O[C@@H]2O[C@H](C(Cl)(Cl)Cl)O[C@@H]2[C@H]1O (stereo partly drawn),Potency,[1],inactive
same,Potency,3D7,inactive
same,Potency,CP185,inactive
same,Potency,CP203,inactive
same,Potency,CP211,inactive
same,Potency,CP217,inactive
same,Potency,CP250,inactive
same,Potency,CP252,inactive
same,Potency,CP256,inactive
same,Potency,CP262,inactive
same,Potency,CP265,inactive
same,Potency,CP291,inactive
same,Potency,CP305,inactive
same,Potency,CP315,inactive
same,Potency,CP335,inactive
same,Potency,DIV30,inactive
same,Potency,ECU,inactive
same,Potency,HB3,inactive
same,Potency,N140,inactive
same,Potency,TAB113,inactive
COC(C(=O)C(O)C(C)O)C1Cc2cc3cc(OC4CC(OC5CC(O)C(OC)C(C)O5)C(OC(C)=O)C(C)O4)c(C)c(O)c3c(O)c2C(=O)C1OC1CC(OC2CC(OC3CC(C)(O)C(OC(C)=O)C(C)O3)C(O)C(C)O2)C(O)C(C)O1 (stereo not drawn),Potency,[1],0.0794 µM (active)
same,Potency,3D7,0.631 µM (active)
same,Potency,CP185,1.26 µM (active)
same,Potency,CP203,4.78 µM (active)
same,Potency,CP217,1.78 µM (active)
same,Potency,CP250,2 µM (active)
same,Potency,CP252,2 µM (active)
same,Potency,CP256,2.51 µM (active)
same,Potency,CP262,3.38 µM (active)
same,Potency,CP265,2.24 µM (active)
same,Potency,CP291,2.13 µM (active)
same,Potency,CP305,2.39 µM (active)
same,Potency,CP335,0.338 µM (active)
same,Potency,ECU,1 µM (active)
same,Potency,HB3,0.355 µM (active)
same,Potency,N140,1 µM (active)
same,Potency,TAB113,0.708 µM (active)
CCC/C=C/C=C/C(=O)OC1/C(=C/C(=O)OC)CC2CC(C(C)O)OC(=O)CC(O)CC3CC(OC(C)=O)C(C)(C)C(O)(CC4C/C(=C/C(=O)OC)CC(/C=C\C(C)(C)C1(O)O2)O4)O3 (stereo not drawn),"ratio activity, negative = inhibition",[1],-43.6% (active)
same,Potency,3D7,2.82 µM (active)
same,Potency,CP185,1 µM (active)
same,Potency,CP217,0.794 µM (active)
same,Potency,CP250,1 µM (active)
same,Potency,CP252,1.26 µM (active)
same,Potency,CP256,1.26 µM (active)
same,Potency,CP265,1.41 µM (active)
same,Potency,CP291,2.69 µM (active)
same,Potency,CP305,1.9 µM (active)
same,Potency,CP335,1.9 µM (active)
same,Potency,DIV30,1.07 µM (active)
same,Potency,ECU,1.26 µM (active)
same,Potency,HB3,2.24 µM (active)
same,Potency,N140,1.12 µM (active)
same,Potency,TAB113,1.78 µM (active)
